Bioassay records (PubChem BioAssay)
This is a sample that favours compounds with a hit; in the whole collection about 1.1% have one here.
Efa HMGR inh = inhibitors of E. faecalis class II HMGR, primary screen, biochemical, Enterococcus faecalis; purified E. faecalis HMGR, NADPH absorbance 340 nm kinetic; inhibition, % at 10 µM; 190,000 compounds, 0.41% hits;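 active = inhibition above a set limit, the median over all tested compounds plus 3 SD, cut at about 9.5% in these data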;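 also: enzyme runs in reverse so mevalonate oxidation gives rising NADPH absorbance; 0% = complete reaction with DMSO and 100% = background rate lacking mevalonate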
HSV replic up = enhancers of HSV replication in host cells, fold increase, host cell viability; HSV replication augmentation in cells; maximum fold increase; 220,000 compounds, 0.005% hits; in the data active = maximum fold increase above about 1.5; tested in PC3 cells
INS promoter inh = inhibitors of insulin promoter-driven GFP, primary screen, imaging, TRM-6 cells (human fetal islet line), eGFP reporter, cell count; reporter expression induced with tamoxifen; inhibition, % at 2 µM; 130,000 compounds, 0.9% hits; AID 1273, 2008;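 active = inhibition above the mean plus 3 SD, with well images judged a real hit on visual review, cut at about 60% in these data, passing the limit was not always enough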
Ins promoter up = insulin promoter activators in MIN6 cells, imaging, high-content screening, mouse beta cells; MIN6 insulin promoter-GFP reporter; active compounds read high; z-score at 5 µM; 190,000 compounds, 0.3% hits;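 active = z-score above 3 at 5 µM with at least 500 cells counted in the well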
An asterisk follows results filed as active.

CCOc1ccc2nc(NC(=O)CN3CCC(n4nnc5cc(C(F)(F)F)ccc54)CC3)sc2c1 was read as Efa HMGR inh -5, HSV replic up inactive, INS promoter inh 77* and Ins promoter up -1.9.
c1cc2c3c(cccc3c1)C(N1CCCCC1)=N2 was read as Efa HMGR inh -3, HSV replic up inactive, INS promoter inh 87* and Ins promoter up -0.11.
`COc1ccc2cc3cc(C(=O)NCc4ccccn4)oc3nc2c1` gave Efa HMGR inh 1, INS promoter inh -22 and Ins promoter up 3.3*.
Screening CN(C)CC(O)CN1C(=O)NC(C)(C)C1=O (centres undefined) returned Efa HMGR inh 1 and HSV replic up inactive.
Screening COc1ccc(NC(=O)C(c2ccc(OC)cc2)N(C)C(=O)CNC(C)=O)cc1 (centres undefined) returned Efa HMGR inh 3, HSV replic up inactive, INS promoter inh 77* and Ins promoter up 1.5.
For CCc1ccc(C(=O)/C=C/NCc2ccc(F)cc2)cc1 the results were Efa HMGR inh 1, HSV replic up 1.5* and Ins promoter up -0.21.
For O=C(Nc1ccc2c(c1)OCO2)c1cc(C2CC2)on1 the results were Efa HMGR inh -7, HSV replic up inactive and Ins promoter up 2.1.
`Cc1ccc(Nc2nc(Cl)c(C=O)s2)cc1Cl` gave Efa HMGR inh -7 and HSV replic up inactive.
For O=C1C(c2ccc(F)cc2)N(C2CCCCC2)C(=O)CN1C1CCCC1 (centres undefined) the results were Efa HMGR inh 4, HSV replic up inactive, INS promoter inh 18 and Ins promoter up -0.53.
For CC(O)C(C(=O)OCc1ccc([N+](=O)[O-])cc1)N1C(=O)c2ccccc2C1=O (centres undefined) the results were Efa HMGR inh -4, HSV replic up inactive, INS promoter inh 62* and Ins promoter up -0.25.
O=C(c1ccc(Br)cc1)N(c1ccccn1)C1CCCCC1 was read as HSV replic up inactive and Ins promoter up -0.82.
For Cn1c(=O)cc(SCC(=O)N2CCN(c3ccccc3)CC2)c2ccccc21 the results were Efa HMGR inh -2, HSV replic up inactive, INS promoter inh 85* and Ins promoter up -0.21.
`Cc1nnc(SCc2ccccc2)n(N)c1=O` gave Efa HMGR inh -3, HSV replic up inactive and Ins promoter up 0.42.
For CCN(CC)CCOC(=O)c1ccc(Cl)cc1 the results were Efa HMGR inh 1, HSV replic up inactive, INS promoter inh -25 and Ins promoter up 0.34.
Screening CCc1ccc(NC(=S)N2CCCCCCC2)cc1 returned Efa HMGR inh 3, INS promoter inh 79* and Ins promoter up 0.19.
Screening CCOC(=O)COc1cccc2c(=O)n(CC(=O)NCCc3ccc(OC)c(OC)c3)ccc12 returned Efa HMGR inh 0, HSV replic up inactive, INS promoter inh 20 and Ins promoter up 3.6*.
O=c1oc2c(O)c(O)cc3c(=O)oc4c(O)c(O)cc1c4c23 was read as Efa HMGR inh 24* and INS promoter inh -29.
Screening C=CCNc1nc(SCC=C)nc2ccsc12 returned Efa HMGR inh -12, INS promoter inh 83* and Ins promoter up -0.23.
`O=C1NC(=O)/C(=C/c2cccc([N+](=O)[O-])c2)N1` gave HSV replic up inactive and Ins promoter up -0.29.
For COc1ccc(C/C(C)=N/NS(=O)(=O)c2ccc(Br)cc2)cc1 the results were Efa HMGR inh 15* and HSV replic up inactive.
For COc1ccccc1-n1c(=O)c(C#N)c(-c2ccc([N+](=O)[O-])cc2)c2cc(C(=O)c3ccccc3O)cnc21 the results were HSV replic up inactive and Ins promoter up -0.67.
Screening O=C(C1=C[C@H](c2ccccc2)C[C@H](OCc2ccc(CO)cc2)O1)N1CCCCCCC1 returned Efa HMGR inh -1 and Ins promoter up -0.47.
Screening COc1ccc(C2=C(N)c3ccccc3C2=O)cc1 returned Efa HMGR inh -6, HSV replic up inactive, INS promoter inh 71* and Ins promoter up 0.83.
CCC(=O)Nc1nc(-c2ccccc2)nc(SC)c1C(C)=O was read as Efa HMGR inh -3, HSV replic up inactive, INS promoter inh -64 and Ins promoter up -0.42.
Screening CC(C)OC(=O)NC(C)(C)COC(=O)Nc1cccc(Cl)c1 returned Efa HMGR inh 16*, HSV replic up inactive and INS promoter inh -95.
Screening CC1(C)CC(NC(=O)CC2CCCCC2)CC(C)(C)N1 returned Efa HMGR inh -1, HSV replic up inactive and INS promoter inh 82*.
CCOC(=O)c1nnc(-c2ccccc2)nc1N1CC(C)OC(C)C1 (centres undefined) was read as Efa HMGR inh -2, HSV replic up inactive and Ins promoter up -0.21.
For CC(NC(=O)CCl)c1ccccc1Br (centres undefined) the results were HSV replic up inactive and Ins promoter up -0.37.
For CC1=NN(C(=O)c2ccc(Cn3ccc([N+](=O)[O-])n3)cc2)C(O)(C(F)(F)F)C1 (centres undefined) the results were Efa HMGR inh 1, HSV replic up inactive and Ins promoter up 0.26.
Screening CCOC(=O)c1c2n(c3ccc(O)cc13)CCCCC2 returned Efa HMGR inh 0, HSV replic up inactive, INS promoter inh 86* and Ins promoter up 1.1.
CCOc1cc(C(=O)N/N=C(\C)Cc2ccc(OC)cc2)cc(OCC)c1OCC was read as Efa HMGR inh -1, HSV replic up inactive and Ins promoter up -0.13.
For O=C(Oc1ccccc1)c1cccc2cccc(C(=O)Oc3ccccc3)c12 the results were HSV replic up inactive and Ins promoter up -0.5.
CCN(CC)C(=O)c1cnn(-c2ccccc2)c1NC(=O)c1cccs1 was read as Efa HMGR inh 9.6*, HSV replic up inactive, INS promoter inh -26 and Ins promoter up 0.1.
`Cc1ccc(-c2nnn(CCC(=O)N3CCCCC3C)n2)cc1` (centres undefined) gave Efa HMGR inh -1, HSV replic up inactive, INS promoter inh 71* and Ins promoter up 0.07.
Screening N#CCc1cnc2ccccc2n1 returned HSV replic up inactive and Ins promoter up 0.19.
`CCCC(=O)Nc1sc(C(=O)Nc2cccc(N)c2)c(C)c1C(=O)OC` gave Efa HMGR inh 17*, HSV replic up inactive and Ins promoter up -0.41.
Screening N#Cc1ccsc1NC(=O)CSc1nnc(-c2ccccc2)o1 returned Efa HMGR inh 0, HSV replic up inactive and INS promoter inh 56.
COC(=O)c1sc2ccccc2c1-n1cccc1C(=O)C(=O)Nc1ccc(C)cc1 was read as Efa HMGR inh 0, HSV replic up inactive and INS promoter inh 22.
Screening COc1cc2c(c(OC)c1OC)CCc1cnoc1-2 returned HSV replic up inactive and Ins promoter up 0.54.
